Screening data (PubChem)
The list is not random: actives were taken first. Their share in the collection is about 28%.
CYP2C19 inhib: blocks human cytochrome P450 2C19; AID 778; 96,000 tested, 21% active; CYP2C19 Supersomes, luciferin-H EGE luminescence, 30 min; inhibition, % at 5 µM;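 active means CYP2C19 inhibition above a set limit at 5 µM in the primary screen, cut at about 50% in these data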
CD11b adhes inh: blocks human CD11b/CD18 adhesion to fibrinogen | K562 CD11b/CD18 adhesion to fibrinogen, ATPlite luminescence; Mn2+ added to activate the integrin | inhibition, % at 10 µM | 93,000 tested, 0.54% active;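 active means primary inhibition of 50% or more at 10 µM, then 40% or more on retest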
Target sequence (P05107 whole entry, looked up, other chains not shown): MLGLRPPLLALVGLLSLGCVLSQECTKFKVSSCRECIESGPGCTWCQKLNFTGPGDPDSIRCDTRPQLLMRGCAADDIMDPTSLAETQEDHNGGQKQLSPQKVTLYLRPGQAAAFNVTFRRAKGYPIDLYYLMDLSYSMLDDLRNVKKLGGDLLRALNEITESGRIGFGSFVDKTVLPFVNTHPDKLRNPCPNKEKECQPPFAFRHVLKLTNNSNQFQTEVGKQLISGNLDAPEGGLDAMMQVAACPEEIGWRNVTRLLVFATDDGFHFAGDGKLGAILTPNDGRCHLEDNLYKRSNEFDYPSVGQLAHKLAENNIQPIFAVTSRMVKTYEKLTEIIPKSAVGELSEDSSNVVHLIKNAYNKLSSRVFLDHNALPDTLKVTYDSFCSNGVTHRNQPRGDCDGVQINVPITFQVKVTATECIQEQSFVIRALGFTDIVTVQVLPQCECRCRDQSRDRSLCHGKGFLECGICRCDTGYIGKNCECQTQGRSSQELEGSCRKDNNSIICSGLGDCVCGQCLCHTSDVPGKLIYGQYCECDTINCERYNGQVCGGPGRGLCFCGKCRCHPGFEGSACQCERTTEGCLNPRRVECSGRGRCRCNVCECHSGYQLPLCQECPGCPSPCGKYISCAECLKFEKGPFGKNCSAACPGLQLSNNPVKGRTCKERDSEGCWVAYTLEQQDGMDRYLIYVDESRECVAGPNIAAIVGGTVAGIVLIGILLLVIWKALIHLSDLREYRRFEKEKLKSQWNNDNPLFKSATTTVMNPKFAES
Mac1 fbg enh: CD11b/CD18-fibrinogen binding enhancement | activation, % at 10 µM | K562 CD11b/CD18 adhesion to fibrinogen, ATPlite luminescence | 93,000 tested, 0.07% active | P05107+P11215;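 active means 10 µM primary screen giving 50% or more activity, confirmed by 40% or more on retest at that dose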
CYP2C9 inhib: blocks human cytochrome P450 2C9; 96,000 tested, 20% active; inhibition, % at 5 µM; P11712; CYP2C9 Supersomes, luciferin-H conversion, luminescence;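 active means blocking of liver enzyme CYP2C9 beyond about 50% at 5 µM, limit read from the data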
CYP2C19 act: increases human CYP2C19 enzyme activity. activation factor at 5 µM. 96,000 tested, under 10 active. recombinant CYP2C19, luciferin-H EGE luminescence; active compounds read high; 0 = fully inhibited enzyme, 1 = untreated enzyme;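 active means activation factor of at least 2 at 5 µM in the primary screen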
CYP2C9 activ: activators of human CYP2C9; activation factor at 5 µM; 96,000 tested, 1.4% active; recombinant CYP2C9, luciferin-H conversion, luminescence; active compounds read high; factor 1 = untreated enzyme, 0 = blocked; P11712;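 active means activation factor of 2 or more for CYP2C9 at a 5 µM dose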
Numbers stand for hits; n = inactive; x = no result given.

SMILES	CYP2C19 inhib	CD11b adhes inh	Mac1 fbg enh	CYP2C9 inhib	CYP2C19 act	CYP2C9 activ
Cc1ccccc1CN(c1ccc(C(=O)Nc2cccnc2)cc1)S(C)(=O)=O	98.5	n	n	95.9	n	n
CC(=O)N1CCN(CCN=CC2=C(O)CC(c3cccs3)CC2=O)CC1 (stereo not drawn)	n	n	n	n	n	n
Cc1ccc(NC(=O)c2ccc(CSc3nnc(-c4ccncc4)n3C)cc2)c(C)c1	n	x	x	66	n	n
CC1=C(C#N)C(Nc2ccc(Cl)cn2)(C(F)(F)F)C(=O)N1 (stereo not drawn)	82.9	n	n	n	n	n
N#CCC(CNc1ncc(C(F)(F)F)cc1Cl)OC(=O)c1cccc(C(F)(F)F)c1 (stereo not drawn)	63	n	n	n	n	n
CCOc1ccc(Cl)cc1S(=O)(=O)N1CCCC1	53.4	n	n	n	n	2.2
CCOC(=O)C1=C(C)NC(C)=C(C(=O)OCC)C1C(=O)OCC(=O)N1CCC(C)CC1	n	x	x	n	n	n
O=C(COC(=O)C1CCC1)NCc1ccccc1Cl	88	n	n	n	n	n
CCSc1nnc(NC(=O)c2nc(-c3ccccc3)n(-c3ccccc3)n2)s1	54.9	n	n	92.3	n	n
CCCc1cc(=O)[nH]c(SC(CC)C(=O)Nc2ccccc2C#N)n1 (stereo not drawn)	n	n	n	n	n	n
CC(C)CNC(=O)c1ccccc1SCC(=O)NC12CC3CC(CC(C3)C1)C2	x	n	n	x	x	x
O=C(C1CCCO1)N1CCc2ccccc21 (stereo not drawn)	n	n	n	n	n	n
CCCCOc1ccccc1C(=O)NCCCCCC(=O)O	n	n	n	n	n	n
COC(=O)c1[nH]c2cccc(OC)c2c1NC(=O)C(C)N1CCC(C)CC1 (stereo not drawn)	n	n	n	n	n	2.3
Cc1ccc(-n2ncc3c2ncn2c(-c4ccncc4)nnc32)cc1	n	n	n	n	n	n
O=S(=O)(Nc1ccc(N2CCOCC2)cc1)c1ccc(Cl)s1	100.3	n	n	100.3	n	n
CCc1ccccc1Nc1nc(N)nc(CSCC(=O)c2cc(C)n(C)c2C)n1	85	n	n	66	n	n
N/C(=N\OS(=O)(=O)c1ccc(Cl)cc1)c1ccncc1	68	n	n	81	n	n
O=c1[nH]c2cc3c(cc2cc1CN(CCc1ccccc1)Cc1nnnn1CC1CCCO1)OCO3 (stereo not drawn)	n	n	n	n	n	n
O=C(c1cc(-c2ccncc2)nc2ccc(Cl)cc12)N1CCN(C(=O)C2CCCO2)CC1 (stereo not drawn)	n	n	n	74	n	n
Clc1ccc(CSc2snnc2-c2ccccc2)c(Cl)c1	n	n	n	n	n	n
O=C(Nc1ccc(-c2nc3ncccc3o2)cc1)c1ccco1	n	n	n	n	n	n
CCc1c(C)sc(NC(=O)c2cc(-c3ccc(O)cc3)on2)c1C#N	n	n	n	n	n	2.1
Cc1ncc(S(=O)(=O)c2ccccc2)c(-c2ccc(Cl)cc2Cl)n1	73.3	n	n	n	n	n
N#Cc1ccc(-c2ccccc2)nc1SCC(=O)c1cc2ccccc2oc1=O	n	n	n	76	n	n
SMILES	CYP2C19 inhib	CD11b adhes inh	Mac1 fbg enh	CYP2C9 inhib	CYP2C19 act	CYP2C9 activ
CCN(CC)c1ccc(NC(=O)C2CCCN(S(=O)(=O)c3cccnc3)C2)c(C)c1 (stereo not drawn)	n	n	n	n	n	n
Cc1c(NC(=O)COc2ncnc3c(Cl)cc(Cl)cc23)c(=O)n(-c2ccccc2)n1C	n	n	n	n	n	n
O=C(c1cc2ccccc2oc1=O)N(Cc1ccco1)CC1CCCO1 (stereo not drawn)	n	n	n	55	n	n
CCN(CC)c1nc2ccccc2nc1C(C#N)C(=O)NCCCOC (stereo not drawn)	56	n	n	79	n	n
CC1CCN(c2cc(N3CCC(C)CC3)c([N+](=O)[O-])cc2/C=C(\C#N)c2nn(-c3ccccc3)c(N)c2C#N)CC1	51.0	x	x	80.8	n	n
CC(NC(=O)Nc1ccc(F)cc1F)c1ccncc1 (stereo not drawn)	80	n	n	n	n	n
N#Cc1ccccc1NC(=O)c1ccc(-c2ccccc2Cl)o1	n	n	n	n	n	n
Nc1ccccc1C(=O)NCc1ccccc1	n	n	n	n	n	n
Cc1nc(N/C(N)=N/S(=O)(=O)c2ccc([N+](=O)[O-])cc2)nc2ccccc12	x	n	n	x	x	x
Cc1nc(NCc2ccccn2)c2ccccc2n1	n	n	n	n	n	n
CN(C)C(=O)COC(=O)c1cc(Cl)cc(Cl)c1N	n	n	n	n	n	n
COc1ccc(Cc2noc(-c3ccc(OC)c(OC)c3)n2)cc1OC	n	n	n	n	n	n
O=C(O)C1CSC(c2ccncc2)N1 (stereo not drawn)	58.9	n	n	73.3	n	n
CC(C)(C)Nc1nc(NN)nc(NC(C)(C)C)n1	n	n	n	n	n	n
Cc1ccc(-n2c(SCC(N)=O)nc3c(c2=O)C2(CCCC2)Cc2ccccc2-3)cc1	x	n	n	x	x	x
Cc1ccc(/C(CSc2nccn2-c2ncc(C(F)(F)F)cc2Cl)=N\O)cc1	55.9	n	n	51.9	n	n
Cc1ccc(NC2=NC(C(=O)Nc3ccc(C)c(C)c3)CC(=O)N2)cc1 (stereo not drawn)	n	n	n	n	n	n
C=CCn1c(SCC(=O)NC(=O)NCc2ccco2)nc2sc(C)c(C)c2c1=O	n	n	n	n	n	n
COc1cccc(Oc2nnnn2-c2ccccc2)c1	60	n	n	n	n	n
CNc1nc(Cl)nc(NC(C)(C)C)n1	n	x	x	n	n	2.7
COc1ccnc(Oc2ccc(F)cc2)c1C(=O)N/C=N/OCc1ccc(F)cc1	64.1	n	n	n	n	n
Cc1ccc(NCc2nnc3n2CCCCC3)cc1	75	n	n	n	n	n
CCOC(=O)C1CCCN(C(=O)CCNS(=O)(=O)c2ccc3c(c2)CCC(=O)N3)C1 (stereo not drawn)	n	n	n	n	n	n
COc1cc(C(=O)N2CCC(O)(c3ccccc3)CC2)cc(OC)c1OC	66	n	n	79	n	n
O=C(CSc1nc2cc(Cl)ccc2s1)c1cc2ccccc2o1	n	n	n	n	n	n
SMILES	CYP2C19 inhib	CD11b adhes inh	Mac1 fbg enh	CYP2C9 inhib	CYP2C19 act	CYP2C9 activ
Cc1ccc(-n2cc(C(C)(C)C)[nH]c2=S)cc1	60	n	n	n	n	n
Cc1csc(NC(=O)c2nc(-c3ccccc3)n(-c3ccccc3)n2)n1	n	n	n	75.3	n	n
CCOC(=O)N1CCC(NC(=O)c2cc(C(=O)Nc3ccc(OC)c(OC)c3)ccc2CO)CC1	n	n	n	64	n	n
CSc1cccc(NC(=O)CN(c2ccc(C)cc2C)S(C)(=O)=O)c1	95	n	n	62	n	n
CCOC(=O)N1CCN(C(=O)CN(C)S(=O)(=O)c2ccc(OC)c(OC)c2)CC1	n	n	n	n	n	n
COc1ccc(Cl)c(S(=O)(=O)N2CCCC2)c1	80	n	n	n	n	2.8
